# Experimental data reported in the supplement of paper PMC4022240.
# ± gives the standard deviation.
# T1: HaloTag-ATRX ADD domain (163-292)
# T1 chain: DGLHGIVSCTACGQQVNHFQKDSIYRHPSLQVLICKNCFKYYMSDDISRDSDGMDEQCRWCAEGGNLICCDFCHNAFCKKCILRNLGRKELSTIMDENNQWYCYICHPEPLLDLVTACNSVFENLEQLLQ
# Columns and labels:
# Assay in all cases: peptide microarray binding signal (635 nm), min-max normalized on array (fraction of array maximum); higher = stronger binding
# Settings in all cases: peptide region: Unmod H4 variant
# [1] = target: T1, HaloTag-ATRX ADD domain (163-292)
# Outline: (§1)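 Within each library, mean intensities of triplicate spots were min-max scaled to give the binding signal. The spots were histone 13-mer peptide–cellulose conjugates on nitrocellulose with a Cy3 tracer, blocked overnight at 4°C. They were then probed for 1 h at 4°C using biotin-labelled HaloTag reader fusions (10 nM to 1 μM) with streptavidin-Alexa Fluor 647 or rabbit histone antibodies (1:10,000 to 1:2,000) with anti-rabbit Alexa 647, and scanned at 635 nm for signal and 532 nm for misprints on an Axon GenePix 4000B.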
# [2] = target: HaloTag-ING2 PHD (mouse Ing2 200-280)
# Outline: as §1
# [3] = target: anti-H3K4me3 antibody ab8580
# Outline: as §1
# [4] = target: anti-H3K9me3 antibody ab8898
# Outline: as §1
# [5] = binder concentration: 1:2,000 dilution
# [6] = binder concentration: 1:10,000 dilution
Binder,peptide microarray binding signal ([1]; binder concentration: 50 nM),peptide microarray binding signal ([1]; binder concentration: 500 nM),peptide microarray binding signal ([2]; binder concentration: 10 nM),peptide microarray binding signal ([2]; binder concentration: 100 nM),"peptide microarray binding signal [3, 5]","peptide microarray binding signal [3, 6]","peptide microarray binding signal [4, 5]","peptide microarray binding signal [4, 6]"
TYTEHAKRKTVTA [Unmod H4 variant T Y T E H A K R K T V T A],0.0167 ± 0.0088,0.0332 ± 0.0014,0.00901 ± 0.00035,0.0293 ± 0.0034,0.00155 ± 0.00011,0.0024 ± 0.00014,0.00104 ± 3.8e-05,0.00202 ± 8.6e-05
FLENVIRDAVTYT [Unmod H4 variant F L E N V I R D A V T Y T],0.0144 ± 0.0008,0.0404 ± 0.01,0.00901 ± 0.0012,0.0294 ± 0.011,0.00381 ± 0.00074,0.00519 ± 0.00068,0.00331 ± 0.00056,0.0034 ± 0.00025
YEETRGVLKVFLE [Unmod H4 variant Y E E T R G V L K V F L E],0.00188 ± 2.3e-05,0.00157,0.00197 ± 3e-05,0.001913 ± 1.9e-05,0.00123 ± 0.00021,0.000742,0.000287 ± 2.9e-06,0.000807 ± 2.5e-05
AKRKTVTAMDVVY [Unmod H4 variant A K R K T V T A M D V V Y],0.00693 ± 0.00037,0.0206 ± 0.0015,0.00609 ± 0.00018,0.0129 ± 0.0003,0.00104 ± 3.5e-05,0.001484 ± 1.4e-05,0.000604 ± 2e-05,0.00104 ± 1.1e-05
IRDAVTYTEHAKR [Unmod H4 variant I R D A V T Y T E H A K R],0.0385 ± 0.0035,0.0711 ± 0.01,0.0251 ± 0.0019,0.0444 ± 0.0047,0.00429 ± 0.00052,0.00913 ± 0.0018,0.00497 ± 9e-05,0.00577 ± 8e-05
GVLKVFLENVIRD [Unmod H4 variant G V L K V F L E N V I R D],0.00223 ± 6.3e-05,0.00281 ± 0.00014,0.00388 ± 0.00015,0.00269 ± 6.7e-05,0.00174 ± 0.00026,0.00097 ± 2e-05,0.00125 ± 0.00016,0.00098
